Screens as filed in PubChem.
GRP78 ERSR act: induces the endoplasmic reticulum stress response in human glioma cells | U87-MG GRP78 promoter luciferase reporter, 16 h | Potency, µM, inactives show at the highest dose activation, hits mostly activators | 0.02% of 420,000 active; active = well fitted activation curve with a large enough effect; also: potency is read from the fitted curve at half-maximal effect; series mostly up to about 76 µM; % of control where 0% means no effect; nearly all actives have a fitted effect of over 35% in size
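Stably transfected U87-MG glioma cells carrying a GRP78-based luciferase sensor; 16 h compound incubation. Luminescence end-point read 10 min after Bright-Glo addition at room temperature.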
D1 antagonist: human D1 dopamine receptor antagonism; P21728; HEK293 TREx D1 cells, calcium flux, dopamine EC80; hits give low values; activity change, negative = inhibition, % at 10 µM; 3.2% of 360,000 active; AID 504652; in the data active = activity change below about -30%; also: % is scaled to controls: 0 for no effect and ±100 for the full control effect
Target sequence (P21728 whole entry, looked up): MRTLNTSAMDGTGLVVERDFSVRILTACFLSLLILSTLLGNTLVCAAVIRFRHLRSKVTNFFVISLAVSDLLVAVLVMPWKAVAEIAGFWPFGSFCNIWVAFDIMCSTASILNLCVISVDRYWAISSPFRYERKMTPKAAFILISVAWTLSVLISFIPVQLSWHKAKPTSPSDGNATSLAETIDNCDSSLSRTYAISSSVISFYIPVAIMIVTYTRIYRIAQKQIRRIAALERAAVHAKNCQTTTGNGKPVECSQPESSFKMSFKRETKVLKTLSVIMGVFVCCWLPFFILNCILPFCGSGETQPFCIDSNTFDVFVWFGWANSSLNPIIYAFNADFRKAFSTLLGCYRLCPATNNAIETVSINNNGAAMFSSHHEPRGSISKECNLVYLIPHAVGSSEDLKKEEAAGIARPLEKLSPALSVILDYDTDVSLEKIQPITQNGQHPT
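Calcium flux readout: force-coupled, inducible Hek293 Trex D1 line, cells induced overnight at 30 C with tetracycline, dye-loaded 30–90 min at RT. Antagonism scored against EC80 dopamine challenge given 180 s after compound.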
D1 PAM: potentiators of human D1 dopamine receptor | P21728 | HEK293 TREx D1 cells, calcium flux, dopamine EC20 potentiation | potentiation, % at 10 µM | 0.036% of 360,000 active; in the data active = potentiation above about 30%; also: 0% is about no effect
TRHR enhancer: allosterically enhances the human TRH receptor; TRHR cells, fluo-8 calcium fluorescence, EC20 TRH enhancement; enhancement, % at 2 µM; 0.66% of 360,000 active; AID 493056; in the data active = enhancement above about 30%; also: 0% is about no effect
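Enhancer read-out: after compound pinning and an initial kinetic agonist-mode read, an EC20 of TRH (10 nM final) was injected and fluo-8 calcium signal (Ex 480/Em 530) followed at 1 s/cycle for 100 cycles in TRHR-expressing cells.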
TRHR ag: activates the human TRH receptor. AID 493084. P34981. 0.18% of 360,000 active. activation, % at 2 µM. TRHR cells, calcium flux fluo-8, FDSS agonist mode; also: 0% is about no effect
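Steps: seed TRHR cells overnight; add fluo-8 no-wash Ca dye, RT 30 min–1.5 h; record 10 s baseline; pin-transfer compounds; monitor fluorescence 1 cycle/s for the agonist window. Calcium increases flag candidate agonists.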
D1 agonist: agonists of human D1 dopamine receptor | HEK293 T-REx D1 cells, calcium flux, agonist mode | activation, % at 2 µM | 1% of 360,000 active; also: 0% is about no effect
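Tetracycline-induced HEK293 TREx D1 cells, force-coupled to calcium signalling, were dye-loaded with a no-wash calcium kit. Compound was pin-added after a 10 s baseline. Fluorescence was read kinetically at 1 cycle/s for 180 s, with calcium rises flagged as agonism.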
Active calls of the source: *; / = no result shown; ! = not confirmed by another sample. Only some compounds are listed: those with a hit (about 4% of all), similar ones and a draw of the others. Rule as the data show it, unless noted: active = activation above about 30%; inactive = the rest.

SMILES	GRP78 ERSR act	D1 antagonist	D1 PAM	TRHR enhancer	TRHR ag	D1 agonist
CCOc1ccc(Nc2sc(C(=O)c3ccc(F)cc3)c(N)c2S(=O)(=O)c2ccc(C)cc2)cc1	-3.2%	-40.6*	-0.5	1.8	2.7	48.1*
O=C(CSc1nccc(-c2cccs2)n1)Nc1cccc(Cl)c1	-1.3%	-5.9	-2.5	-4.3	0.4	5.8
COc1ccc(S(=O)(=O)NCc2ccccn2)cc1NC(=O)c1ccccc1F	-2.9%	5.5	-4.1	0.4	-1.4	3.3
O=C(Nc1nc(-c2cc3ccccc3oc2=O)cs1)c1ccco1	2.6%	-63.7*	-8.0	0.5	0.5	-0.5
COc1ccc(NS(=O)(=O)c2c(C)n(C)c(=O)n(C)c2=O)cc1OC	-4.4%	-30.9*	-0.2	-0.9	0.1	-0.1
CCCc1cc(-c2n[nH]c(C)c2-c2ccc(C(=O)OCC)o2)c(O)cc1O	-1.6%	62.9	-2.5	2.1	-0.2	65.3*
Oc1ccccc1C1CCCCC1c1ccccc1 (configuration not stated)	-7.6%	-39.3*	-4.1	2.8	-2.4	5.4
Cn1cnnc1SCC(=O)Nc1ccccc1F	-3.5%	1.3	-2.0	-1.3	-0.6	3.0
CN(C)C(=O)CSc1nnc2sc3ccccc3n12	-2.2%	-2.8	-7.0	-4.5	0.8	1.6
CNC(=S)NCCN1CCOCC1	-4.4%	-1.5	4.8	5.8	0.2	2.6
CCCCc1ccc(NC(=O)OC)cc1	-3.0%	-28.8	-8.3	1.8	0.2	82.0*
Cc1csc(CN(C)C(=O)C2CCC(=O)N(CCCc3ccccc3)C2)n1 (configuration not stated)	-2.3%	-42.8*	-0.1	-2.1	0.2	6.3
CN(C)CCCNc1nc2sc3c(c2c(=O)n1CCc1ccccc1)CCCCC3	-7.2%	-24.0	-3.0	-3.5	8.9	58.5*
O=C(Nc1cccc(C(F)(F)F)c1)Nc1cccs1	/	-44.4*	-7.2	-6.1	0.6	24.8
Cc1nn(C)c(C)c1N1C(=O)c2cccc3c(N)ccc(c23)C1=O	-1.4%	-27.2	6.5	22.1	135.2*	355.5*
O=C(Nc1ccccc1)c1nc[nH]c1C(=O)NCc1ccccc1	-4.1%	/	5.1	-4.2	0.3	-2.6
CC1=C(C(=O)OC(C)C)C(c2cccs2)NC(=O)N1 (configuration not stated)	-1.7%	-0.8	2.1	1.5	-0.5	-0.4
Cc1ccc(S(=O)(=O)N2CCN(C(=O)CN3CCCC3)C2)cc1	-0.5%	9.2	-9.4	0.3	0.6	1.8
Cc1ccc(N2CCN(S(=O)(=O)N3CCOCC3)CC2)cc1C	-1.3%	-31.3*	2.5	4.2	0.3	0.9
O=S(=O)(c1ccc(Cl)cc1)c1nnn2c1nc(NCc1ccc3c(c1)OCO3)c1sccc12	-1.3%	11.8	-4.7	4.8	0.5	0.3
CCC(C)[C@H](N)c1nnc(SCc2ccc(Cl)c(Cl)c2)o1 (some centres not stated)	-2.3%	0.8	-3.4	7.3	-1.5	54.1*
Cc1ccc(Cl)cc1N1CCN(CCCNC(=O)C2COc3ccccc3C2)CC1 (configuration not stated)	-0.5%	-37.0*	-2.1	-3.2	1.1	41.3*
O=[N+]([O-])c1ccc(COc2ccccc2/C=N/O)cc1	0.2%	-49.4*	-8.2	-1.2	-0.5	4.4
Fc1cccc(CN(C2=NCCN2)c2c(Cl)cccc2Cl)c1	-3.6%	16.0	-3.8	-6.2	0.3	-1.7
Cc1nc(SCC(=O)Nc2ccc3c(c2)OCCO3)c2oc3ccccc3c2n1	-0.2%	-6.7	-0.9	-4.4	-0.3	4.3
SMILES	GRP78 ERSR act	D1 antagonist	D1 PAM	TRHR enhancer	TRHR ag	D1 agonist
Cc1cc(C(=O)N/N=C/C(Cl)=C/c2ccccc2)c(C)o1	11.8%	-32.6*	-4.2	-5.5	0.3	4.0
Oc1[nH]c2ccccc2c1N=NC(=S)NCCc1ccccc1	6.4%	-30.3*	-11.6	-0.3	-1.0	4.1
Cc1ccc(NC(=O)C2C3C=CC(O3)C2C(=O)O)cc1C (configuration not stated)	-1.1%	-15.4	-12.8	-2.8	0.0	0.9
Cc1cccc(N2C(=O)N3[C@H](c4ccc(Cl)cc4)[C@@H]4C(=O)N(C5CCCCC5)C(=O)[C@@H]4[C@]3(Cc3ccc(Cl)cc3)C2=O)c1	-2.1%	-40.3*	-8.1	5.3	3.6	10.6
COc1ccc(N=Cc2c(O)c3ccccc3n2C(C)=O)cc1	1.1%	-21.7	-9.6	-1.6	34.1*	119.5*
O=C(Cn1c(-c2cccs2)cc2cc(Cl)ccc21)N1CCCCC1	-1.8%	5.7	4.3	-3.6	0.3	0.1
O=S(=O)(NCCC1CC1(Cl)Cl)c1ccc(Cl)cc1 (configuration not stated)	-1.7%	-37.9*	-3.0	-8.7	0.1	5.0
CCOc1ccccc1CNC(=O)c1c([N+](=O)[O-])c(C)nn1C	-3.3%	-5.2	-2.4	-4.6	0.3	6.4
Cc1ccc(NC(=O)NNC(=O)COc2ccc3ccccc3c2)cc1	-4.5%	2.1	-4.6	-2.1	0.3	0.5
Cc1ccc(Nc2nc(N)nc(CSc3nccn3C)n2)c(C)c1	2.0%	-32.9*	-2.1	0.6	-0.3	-0.6
O=C(O)CCc1ccc(-c2cccs2)n1CC(=O)Nc1ccccc1C(F)(F)F	-4.4%	-38.8*!	-2.8	3.0	-0.2	2.4
O=C(Nc1ccc(F)cc1)c1cccc(N2C(=O)C3C4C=CC(C5CC45)C3C2=O)c1 (configuration not stated)	-3.7%	-38.3*	-2.1	-8.1	0.2	12.7
CCOC(=O)c1cccc(NC(=O)CCNS(=O)(=O)c2cccc3nonc23)c1	-2.3%	4.4	-6.2	-1.0	-0.5	0.3
COc1ccc(/C=C/C(=O)NNC(=O)c2cc(C)oc2C)cc1	-2.3%	-24.0	-8.8	3.3	-0.4	1.3
Cc1ccc(C(=O)NCCCNC(=O)COc2ccc(Cl)c(C)c2)cn1	-2.9%	-39.5*	-1.8	-1.3	0.9	4.8
CCOC(=O)c1ccc(NC(=O)c2c(N)n(C)c(=O)n(C)c2=O)cc1	-1.5%	/	/	/	/	/
O=C(/C=C/Nc1ccc(OC(F)(F)F)cc1)C(F)(F)F	-4.1%	/	/	/	/	/
COc1ccc(C)cc1Nc1n[n+](-c2ccccc2)c(-c2c(OC)ccc3ccccc23)s1	-4.3%	-91.2*	-12.7	5.9	0.0	46.4*
c1ccc(-c2nc(NCC3CCCO3)c3oc4ccccc4c3n2)cc1 (configuration not stated)	-3.5%	5.0	-7.1	-13.8	0.0	3.1
CC(=O)C1=C(O)C(=O)N(Cc2cccnc2)C1c1ccc(C(C)C)cc1 (configuration not stated)	-2.8%	-10.2	-3.4	-7.2	0.5	-1.0
CC1CC(C)(C)CC2(C1)NC(=O)N(CC(=O)N1CCN(S(=O)(=O)c3cccc(Cl)c3Cl)CC1)C2=O (configuration not stated)	-3.8%	/	/	/	/	/
